From PMC7862700, “An all-to-all approach to the identification of sequence-specific readers for epigenetic DNA modifications on cytosine”

Legend:
Experiment in all cases: DAPPL (digital affinity profiling via proximity ligation, sequencing); 10 mM Tris-HCl pH 7.5, 50 mM NaCl, 1 mM DTT, 4% glycerol, room temperature, 30 min; GST-TFs on glutathione beads, 16-mer random dsDNA library, 0.1% formaldehyde crosslink after washing; high values mean tight binding
FEV = molecular target: T1, FEV (Homo sapiens, UniProt Q99581 1-238); conditions: protein: recombinant; tags: N-terminal GST; dsDNA, one strand shown
T1 sequence: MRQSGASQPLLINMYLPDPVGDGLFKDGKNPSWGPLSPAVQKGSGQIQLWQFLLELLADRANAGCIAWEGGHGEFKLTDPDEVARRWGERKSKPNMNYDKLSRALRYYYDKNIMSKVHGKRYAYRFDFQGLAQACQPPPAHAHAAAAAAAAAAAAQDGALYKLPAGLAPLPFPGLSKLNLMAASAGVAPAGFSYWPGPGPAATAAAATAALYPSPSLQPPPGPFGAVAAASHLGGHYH
Method in brief: (§1)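 The binding signal reported is, for every hexamer, its read frequency for a factor over its read frequency for the tag-only sample. Reads came from pools of yeast-expressed, GST-fused human transcription factors on glutathione beads, barcoded with DNA and mixed with that sample, which were incubated with 200 nmole of a random double-stranded 16-mer DNA library in Tris/NaCl/DTT/glycerol buffer at room temperature for 30 min. After washing, the pools were crosslinked with 0.1% formaldehyde, proximity-ligated with BsaI/T4 ligase for 1 h at 37 °C, PCR-amplified and sequenced on an Illumina NextSeq500.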

ETV5 = ETV5 (Homo sapiens, UniProt P41161 1-510); conditions: protein: recombinant; tags: N-terminal GST; dsDNA, one strand shown
Method in brief: as §1

HSF1 = HSF1 (Homo sapiens, UniProt Q00613 1-529); conditions: protein: recombinant; tags: N-terminal GST; chain copies: 3; dsDNA, one strand shown
Method in brief: as §1

SPIC = molecular target: T2, SPIC (Homo sapiens, UniProt Q8N5J4 1-248); conditions: protein: recombinant; tags: N-terminal GST; dsDNA, one strand shown
T2 sequence: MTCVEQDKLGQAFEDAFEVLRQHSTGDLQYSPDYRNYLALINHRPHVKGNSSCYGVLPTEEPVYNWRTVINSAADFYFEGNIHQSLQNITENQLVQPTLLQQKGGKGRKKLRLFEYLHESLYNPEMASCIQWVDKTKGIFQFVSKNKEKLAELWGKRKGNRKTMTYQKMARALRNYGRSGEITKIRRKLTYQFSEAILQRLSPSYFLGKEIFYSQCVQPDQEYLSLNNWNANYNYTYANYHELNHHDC
Method in brief: as §1

ELF4 = ELF4 (Homo sapiens, UniProt Q99607 1-663); conditions: protein: recombinant; tags: N-terminal GST; dsDNA, one strand shown
Method in brief: as §1

ELK4 = molecular target: T3, ELK4 (Homo sapiens, UniProt P28324-2 1-405); conditions: protein: recombinant; tags: N-terminal GST; dsDNA, one strand shown
T3 sequence: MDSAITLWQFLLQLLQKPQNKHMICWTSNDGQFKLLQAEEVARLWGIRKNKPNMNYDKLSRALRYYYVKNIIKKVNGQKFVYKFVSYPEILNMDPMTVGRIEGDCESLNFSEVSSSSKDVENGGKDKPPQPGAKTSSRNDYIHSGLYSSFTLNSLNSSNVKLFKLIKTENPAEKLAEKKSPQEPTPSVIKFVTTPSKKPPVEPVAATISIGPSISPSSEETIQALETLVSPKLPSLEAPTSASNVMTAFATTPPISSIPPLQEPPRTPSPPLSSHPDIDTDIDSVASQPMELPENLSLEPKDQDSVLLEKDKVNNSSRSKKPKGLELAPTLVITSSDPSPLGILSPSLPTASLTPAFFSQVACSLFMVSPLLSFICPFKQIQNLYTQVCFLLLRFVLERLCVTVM
Method in brief: as §1

ETV2 = molecular target: T4, ETV2 (Homo sapiens, UniProt O00321 1-342); conditions: protein: recombinant; tags: N-terminal GST; dsDNA, one strand shown
T4 sequence: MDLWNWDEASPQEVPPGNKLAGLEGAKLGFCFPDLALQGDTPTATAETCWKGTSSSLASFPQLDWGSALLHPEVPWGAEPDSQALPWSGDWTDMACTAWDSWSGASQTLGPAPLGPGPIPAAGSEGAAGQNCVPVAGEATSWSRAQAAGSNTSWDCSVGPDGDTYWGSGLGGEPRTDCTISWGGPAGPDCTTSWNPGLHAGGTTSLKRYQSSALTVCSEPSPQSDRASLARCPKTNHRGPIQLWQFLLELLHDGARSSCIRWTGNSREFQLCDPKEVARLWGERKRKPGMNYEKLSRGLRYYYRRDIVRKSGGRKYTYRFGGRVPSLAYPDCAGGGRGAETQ
Method in brief: as §1

ELF3 = molecular target: T5, ELF3 (Homo sapiens, UniProt P78545 1-371); conditions: protein: recombinant; tags: N-terminal GST; dsDNA, one strand shown
T5 sequence: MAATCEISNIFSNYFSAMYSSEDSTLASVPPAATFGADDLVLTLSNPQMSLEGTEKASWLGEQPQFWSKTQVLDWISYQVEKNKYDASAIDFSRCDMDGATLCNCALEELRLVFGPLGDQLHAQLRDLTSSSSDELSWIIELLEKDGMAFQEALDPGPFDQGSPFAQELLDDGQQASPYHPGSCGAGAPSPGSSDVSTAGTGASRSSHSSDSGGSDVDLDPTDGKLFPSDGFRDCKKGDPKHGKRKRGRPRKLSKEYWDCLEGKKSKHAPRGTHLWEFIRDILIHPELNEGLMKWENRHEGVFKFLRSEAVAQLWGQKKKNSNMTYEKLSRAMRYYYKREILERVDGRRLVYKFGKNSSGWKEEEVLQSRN
Method in brief: as §1

CRX = CRX (Homo sapiens, UniProt O43186 1-299); conditions: protein: recombinant; tags: N-terminal GST; dsDNA, one strand shown
Method in brief: as §1

ETV1 = ETV1 (Homo sapiens, UniProt P50549 1-477); conditions: protein: recombinant; tags: N-terminal GST; dsDNA, one strand shown
Method in brief: as §1

ERF = molecular target: T6, ERF (Homo sapiens, UniProt P50548 1-548); conditions: protein: recombinant; tags: N-terminal GST; dsDNA, one strand shown
T6 sequence: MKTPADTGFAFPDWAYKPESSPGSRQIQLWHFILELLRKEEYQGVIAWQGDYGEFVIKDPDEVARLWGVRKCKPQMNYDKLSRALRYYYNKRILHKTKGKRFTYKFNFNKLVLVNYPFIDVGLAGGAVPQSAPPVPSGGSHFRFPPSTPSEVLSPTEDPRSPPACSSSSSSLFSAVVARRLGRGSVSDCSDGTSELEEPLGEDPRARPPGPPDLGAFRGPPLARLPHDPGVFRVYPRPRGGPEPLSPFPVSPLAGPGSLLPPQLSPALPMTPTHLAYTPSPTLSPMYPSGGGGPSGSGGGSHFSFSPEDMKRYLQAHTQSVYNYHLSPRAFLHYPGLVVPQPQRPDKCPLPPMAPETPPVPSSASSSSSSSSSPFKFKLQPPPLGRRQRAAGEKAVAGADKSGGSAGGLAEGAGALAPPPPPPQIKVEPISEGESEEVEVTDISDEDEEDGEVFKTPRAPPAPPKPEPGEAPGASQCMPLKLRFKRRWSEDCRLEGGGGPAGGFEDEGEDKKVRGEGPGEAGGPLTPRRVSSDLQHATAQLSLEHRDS
Method in brief: as §1

ETV3L = molecular target: T7, ETV3L (Homo sapiens, UniProt Q6ZN32 1-361); conditions: protein: recombinant; tags: N-terminal GST; dsDNA, one strand shown
T7 sequence: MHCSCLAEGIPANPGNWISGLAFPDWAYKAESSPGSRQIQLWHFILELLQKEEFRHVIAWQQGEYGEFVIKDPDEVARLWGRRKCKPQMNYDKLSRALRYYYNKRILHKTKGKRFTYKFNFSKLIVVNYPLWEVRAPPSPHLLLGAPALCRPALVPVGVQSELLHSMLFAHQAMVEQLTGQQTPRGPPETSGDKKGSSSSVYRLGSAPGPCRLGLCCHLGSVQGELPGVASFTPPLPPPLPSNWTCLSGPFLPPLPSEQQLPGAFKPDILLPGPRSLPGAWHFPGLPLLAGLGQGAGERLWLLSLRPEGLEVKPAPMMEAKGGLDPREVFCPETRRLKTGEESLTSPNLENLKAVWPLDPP
Method in brief: as §1

ETS2 = molecular target: T8, ETS2 (Homo sapiens, UniProt P15036 1-469); conditions: protein: recombinant; tags: N-terminal GST; dsDNA, one strand shown
T8 sequence: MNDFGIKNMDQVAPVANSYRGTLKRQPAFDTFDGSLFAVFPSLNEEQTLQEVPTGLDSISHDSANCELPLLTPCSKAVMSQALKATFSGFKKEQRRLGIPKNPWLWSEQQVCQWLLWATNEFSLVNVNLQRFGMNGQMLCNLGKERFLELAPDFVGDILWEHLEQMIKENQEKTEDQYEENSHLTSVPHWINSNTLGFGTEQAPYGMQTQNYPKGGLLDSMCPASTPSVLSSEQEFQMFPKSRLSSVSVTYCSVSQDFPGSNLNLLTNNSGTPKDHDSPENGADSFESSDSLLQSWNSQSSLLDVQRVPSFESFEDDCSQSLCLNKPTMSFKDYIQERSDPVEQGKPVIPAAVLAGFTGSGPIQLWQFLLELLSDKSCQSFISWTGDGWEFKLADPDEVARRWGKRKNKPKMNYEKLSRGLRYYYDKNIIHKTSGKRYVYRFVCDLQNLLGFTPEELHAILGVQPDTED
Method in brief: as §1

SPDEF = molecular target: T9, SPDEF (Homo sapiens, UniProt O95238 1-335); conditions: protein: recombinant; tags: N-terminal GST; dsDNA, one strand shown
T9 sequence: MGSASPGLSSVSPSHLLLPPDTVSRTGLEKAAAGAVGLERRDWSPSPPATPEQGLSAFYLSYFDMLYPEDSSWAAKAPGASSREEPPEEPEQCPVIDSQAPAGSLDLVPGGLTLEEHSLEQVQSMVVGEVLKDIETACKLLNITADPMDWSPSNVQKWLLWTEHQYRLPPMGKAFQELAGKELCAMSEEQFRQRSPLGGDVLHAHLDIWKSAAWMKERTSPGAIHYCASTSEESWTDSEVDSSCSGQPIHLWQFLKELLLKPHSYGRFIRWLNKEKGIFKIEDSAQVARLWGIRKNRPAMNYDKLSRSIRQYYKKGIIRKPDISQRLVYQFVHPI
Method in brief: as §1

ETV7 = molecular target: T10, ETV7 (Homo sapiens, UniProt Q9Y603 1-341); conditions: protein: recombinant; tags: N-terminal GST; dsDNA, one strand shown
T10 sequence: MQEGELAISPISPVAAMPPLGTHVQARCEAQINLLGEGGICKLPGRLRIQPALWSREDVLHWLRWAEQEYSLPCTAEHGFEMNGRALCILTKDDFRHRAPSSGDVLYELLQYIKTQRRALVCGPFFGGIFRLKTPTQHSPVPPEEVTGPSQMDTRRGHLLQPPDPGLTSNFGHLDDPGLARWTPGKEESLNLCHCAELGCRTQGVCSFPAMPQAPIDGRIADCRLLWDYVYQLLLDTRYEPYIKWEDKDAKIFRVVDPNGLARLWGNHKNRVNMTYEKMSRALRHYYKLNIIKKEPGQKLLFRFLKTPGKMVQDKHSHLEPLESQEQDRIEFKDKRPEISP
Method in brief: as §1

ELF5 = molecular target: T11, ELF5 (Homo sapiens, UniProt Q9UKW6-2 1-255); conditions: protein: recombinant; tags: N-terminal GST; dsDNA, one strand shown
T11 sequence: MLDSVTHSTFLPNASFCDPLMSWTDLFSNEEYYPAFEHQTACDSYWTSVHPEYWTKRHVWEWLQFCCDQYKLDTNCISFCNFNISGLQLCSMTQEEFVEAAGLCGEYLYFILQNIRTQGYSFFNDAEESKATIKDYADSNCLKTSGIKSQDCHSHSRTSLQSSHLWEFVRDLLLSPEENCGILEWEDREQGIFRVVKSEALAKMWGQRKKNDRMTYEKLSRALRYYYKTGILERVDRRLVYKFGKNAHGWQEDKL
Method in brief: as §1

ETV3 = molecular target: T12, ETV3 (Homo sapiens, UniProt P41162-2 1-143); conditions: protein: recombinant; tags: N-terminal GST; dsDNA, one strand shown
T12 sequence: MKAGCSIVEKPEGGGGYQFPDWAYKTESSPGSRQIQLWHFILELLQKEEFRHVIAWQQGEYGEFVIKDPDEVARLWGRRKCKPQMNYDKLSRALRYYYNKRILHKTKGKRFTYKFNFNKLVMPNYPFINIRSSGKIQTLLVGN
Method in brief: as §1

ETV6 = ETV6 (Homo sapiens, UniProt P41212 1-452); conditions: protein: recombinant; tags: N-terminal GST; dsDNA, one strand shown
Method in brief: as §1

Sequence of HSF1 (Q00613 whole entry): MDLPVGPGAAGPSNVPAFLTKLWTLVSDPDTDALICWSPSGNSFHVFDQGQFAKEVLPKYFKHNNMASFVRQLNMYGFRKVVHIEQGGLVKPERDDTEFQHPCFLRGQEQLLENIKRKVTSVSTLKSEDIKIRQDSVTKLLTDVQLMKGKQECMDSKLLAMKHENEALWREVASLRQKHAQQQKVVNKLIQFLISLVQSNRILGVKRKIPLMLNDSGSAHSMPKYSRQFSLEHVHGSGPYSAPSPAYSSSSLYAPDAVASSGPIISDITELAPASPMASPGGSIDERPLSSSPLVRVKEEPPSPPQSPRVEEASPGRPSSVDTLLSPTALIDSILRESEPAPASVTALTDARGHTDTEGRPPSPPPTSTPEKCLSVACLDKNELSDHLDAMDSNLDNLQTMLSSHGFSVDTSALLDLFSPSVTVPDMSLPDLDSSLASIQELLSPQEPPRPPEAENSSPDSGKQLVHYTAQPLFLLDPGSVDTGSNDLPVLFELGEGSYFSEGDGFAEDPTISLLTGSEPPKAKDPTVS
Sequence of CRX (O43186 whole entry): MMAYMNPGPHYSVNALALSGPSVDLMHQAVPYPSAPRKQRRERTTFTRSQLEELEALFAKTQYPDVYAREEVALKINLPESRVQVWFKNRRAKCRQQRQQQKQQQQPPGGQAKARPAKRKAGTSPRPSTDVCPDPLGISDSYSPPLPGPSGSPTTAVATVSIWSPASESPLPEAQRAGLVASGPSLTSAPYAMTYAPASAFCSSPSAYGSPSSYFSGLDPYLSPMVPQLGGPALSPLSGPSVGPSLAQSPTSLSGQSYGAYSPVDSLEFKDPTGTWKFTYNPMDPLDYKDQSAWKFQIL
Sequence of ETV1 (P50549 whole entry): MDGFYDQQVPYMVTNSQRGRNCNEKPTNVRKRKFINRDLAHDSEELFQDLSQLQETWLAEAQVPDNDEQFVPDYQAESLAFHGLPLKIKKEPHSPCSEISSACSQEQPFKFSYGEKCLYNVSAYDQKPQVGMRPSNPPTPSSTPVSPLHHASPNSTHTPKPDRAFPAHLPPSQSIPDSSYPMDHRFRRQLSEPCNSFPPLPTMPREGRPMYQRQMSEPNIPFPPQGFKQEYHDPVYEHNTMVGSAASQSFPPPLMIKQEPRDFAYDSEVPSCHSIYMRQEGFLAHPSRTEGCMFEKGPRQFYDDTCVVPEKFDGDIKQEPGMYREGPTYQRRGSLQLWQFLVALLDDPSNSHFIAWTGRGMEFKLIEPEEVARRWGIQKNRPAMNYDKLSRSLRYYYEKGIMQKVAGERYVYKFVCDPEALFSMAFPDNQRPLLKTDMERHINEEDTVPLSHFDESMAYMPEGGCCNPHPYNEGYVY
Sequence of ETV5 (P41161 whole entry): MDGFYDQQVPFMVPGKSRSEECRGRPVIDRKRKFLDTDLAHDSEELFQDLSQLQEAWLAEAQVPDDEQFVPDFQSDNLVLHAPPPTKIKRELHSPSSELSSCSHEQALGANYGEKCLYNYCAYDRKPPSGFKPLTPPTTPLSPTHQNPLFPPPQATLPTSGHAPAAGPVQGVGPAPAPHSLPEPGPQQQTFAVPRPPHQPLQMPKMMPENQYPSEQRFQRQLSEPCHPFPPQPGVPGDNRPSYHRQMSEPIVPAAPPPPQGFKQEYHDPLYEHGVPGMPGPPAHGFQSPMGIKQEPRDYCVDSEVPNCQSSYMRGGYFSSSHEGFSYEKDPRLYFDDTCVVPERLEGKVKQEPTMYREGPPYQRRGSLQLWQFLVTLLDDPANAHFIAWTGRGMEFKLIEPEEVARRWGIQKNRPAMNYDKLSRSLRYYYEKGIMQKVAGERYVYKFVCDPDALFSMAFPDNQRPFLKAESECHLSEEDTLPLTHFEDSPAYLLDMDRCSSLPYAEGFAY
Sequence of ELF4 (Q99607 whole entry): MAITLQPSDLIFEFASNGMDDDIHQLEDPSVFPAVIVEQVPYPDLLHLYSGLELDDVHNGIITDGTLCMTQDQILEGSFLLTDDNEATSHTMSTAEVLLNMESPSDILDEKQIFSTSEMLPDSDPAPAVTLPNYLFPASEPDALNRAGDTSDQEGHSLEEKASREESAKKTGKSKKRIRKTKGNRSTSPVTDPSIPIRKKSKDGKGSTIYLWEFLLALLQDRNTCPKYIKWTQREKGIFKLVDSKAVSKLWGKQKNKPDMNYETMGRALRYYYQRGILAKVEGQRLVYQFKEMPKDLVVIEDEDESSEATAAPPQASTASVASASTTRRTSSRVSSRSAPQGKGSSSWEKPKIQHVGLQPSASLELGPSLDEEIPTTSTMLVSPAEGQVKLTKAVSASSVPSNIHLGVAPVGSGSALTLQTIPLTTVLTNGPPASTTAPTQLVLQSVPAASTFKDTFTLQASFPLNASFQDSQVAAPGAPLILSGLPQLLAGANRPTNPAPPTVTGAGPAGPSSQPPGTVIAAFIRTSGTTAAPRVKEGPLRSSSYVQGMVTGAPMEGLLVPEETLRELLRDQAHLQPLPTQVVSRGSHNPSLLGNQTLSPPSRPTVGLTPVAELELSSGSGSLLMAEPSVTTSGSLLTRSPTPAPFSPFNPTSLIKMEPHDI
Sequence of ETV6 (P41212 whole entry): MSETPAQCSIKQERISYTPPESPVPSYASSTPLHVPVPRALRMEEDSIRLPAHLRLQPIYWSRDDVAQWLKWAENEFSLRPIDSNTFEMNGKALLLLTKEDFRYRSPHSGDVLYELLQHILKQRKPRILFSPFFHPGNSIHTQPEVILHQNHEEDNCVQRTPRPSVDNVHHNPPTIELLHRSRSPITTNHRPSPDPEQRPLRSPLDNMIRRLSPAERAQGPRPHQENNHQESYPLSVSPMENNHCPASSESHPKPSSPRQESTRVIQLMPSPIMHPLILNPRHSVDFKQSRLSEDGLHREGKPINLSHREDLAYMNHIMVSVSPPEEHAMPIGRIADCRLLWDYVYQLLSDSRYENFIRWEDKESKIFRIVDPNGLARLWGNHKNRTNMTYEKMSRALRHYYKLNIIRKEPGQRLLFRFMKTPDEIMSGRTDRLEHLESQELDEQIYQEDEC

CCCGAT
binding signal (FEV): 1.27 fold enrichment (6-mer frequency, TF over GST control) | binding signal (ETV5): 1.2 fold enrichment (6-mer frequency, TF over GST control) | binding signal (HSF1): 1.38 fold enrichment (6-mer frequency, TF over GST control) | binding signal (SPIC): 1.29 fold enrichment (6-mer frequency, TF over GST control) | binding signal (ELF4): 1.23 fold enrichment (6-mer frequency, TF over GST control) | binding signal (ELK4): 1.11 fold enrichment (6-mer frequency, TF over GST control) | binding signal (ETV2): 1.02 fold enrichment (6-mer frequency, TF over GST control) | binding signal (ELF3): 1.2 fold enrichment (6-mer frequency, TF over GST control) | binding signal (CRX): 1.37 fold enrichment (6-mer frequency, TF over GST control) | binding signal (ETV1): 1.08 fold enrichment (6-mer frequency, TF over GST control) | binding signal (ERF): 1.22 fold enrichment (6-mer frequency, TF over GST control) | binding signal (ETV3L): 1.14 fold enrichment (6-mer frequency, TF over GST control) | binding signal (ETS2): 1.23 fold enrichment (6-mer frequency, TF over GST control) | binding signal (SPDEF): 1.11 fold enrichment (6-mer frequency, TF over GST control) | binding signal (ETV7): 1.24 fold enrichment (6-mer frequency, TF over GST control) | binding signal (ELF5): 1.24 fold enrichment (6-mer frequency, TF over GST control) | binding signal (ETV3): 1.21 fold enrichment (6-mer frequency, TF over GST control) | binding signal (ETV6): 1.06 fold enrichment (6-mer frequency, TF over GST control)
